Source: the supplement of paper PMC10981050
Values joined by “and” are separate entries in the source; they are usually repeats but may differ in a detail not shown here. Equal entries are not always repeated. Structures can show the parent of a compound that is named as a salt.

Experiments:
Assay in all cases: cell viability relative to vehicle control; higher = less cytotoxic
Details in all cases: 10 µM
K562 = system: K562
Outline: (§1)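 After removal of identity-inconsistent compounds, the Selleck bioactive, kinase and epigenetic probe libraries were screened on CRISPR-edited mutant clones and isogenic wild-type clones of four leukaemia lines. Plates were 384-well, each well holding 2000 cells in 50 µL medium and receiving a single 10 µM acoustically dispensed dose. CellTiter-Glo luminescence was read 48 h later, after the supernatant was taken off. Genedata Screener was used to express viability as percent of the on-plate vehicle control.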

MARIMO = system: MARIMO
Outline: as §1

MOLM14 = system: MOLM14
Outline: as §1

OCI-AML2 = system: OCI-AML2
Outline: as §1

| Structure (SMILES) | cell viability (K562; SRSF2 genotype: SRSF2 P95H/wt) | cell viability (K562; SRSF2 genotype: SRSF2 wt/wt) | cell viability (MARIMO; SRSF2 genotype: SRSF2 P95H/wt) | cell viability (MARIMO; SRSF2 genotype: SRSF2 wt/wt) | cell viability (MOLM14; SRSF2 genotype: SRSF2 P95H/wt) | cell viability (MOLM14; SRSF2 genotype: SRSF2 wt/wt) | cell viability (OCI-AML2; SRSF2 genotype: P95H/wt) | cell viability (OCI-AML2; SRSF2 genotype: wt/wt) |
| --- | --- | --- | --- | --- | --- | --- | --- | --- |
| CC(C)(C)[N+]([O-])=Cc1ccc(S(=O)(=O)O)cc1S(=O)(=O)O [NXY-059 (Disufenton sodium)] | 111% and 102% | 109% | 109% | 110% | 104% | 108% | 102% | 104% |
| CNc1cccc(CCOc2ccc3c(c2)CN(CC(F)(F)F)C(=O)[C@H](CC(=O)O)C3)n1 | 101% | 91.5% | 96.1% | 102% | 97.7% | 98.6% | 100% | 106% |
| O=C1CC(c2c[nH]c3ccc(F)cc23)C(=O)N1 (stereo unspecified) | 103% | 111% | 100% | 102% | 103% | 108% | 100% | 101% |
| N#C/C(=C(/N)Sc1ccc(N)cc1)c1ccccc1C(F)(F)F | 85.3% and 90.9% | 85.1% | 54% | 46.4% | 82.4% | 91.5% | 67.7% | 61.3% |
| O=C(NC1CCN(CCCCC2(C(=O)NCC(F)(F)F)c3ccccc3-c3ccccc32)CC1)c1ccccc1-c1ccc(C(F)(F)F)cc1 [Lomitapide] | 0.51% and 0.47% | 0.4% | 0.42% | 0.43% | 0.37% | 0.37% | 0.35% | 0.46% |
| CCN1CCN(c2cc3c(cc2F)c(=O)c(C(=O)O)cn3C2CC2)CC1 [Enrofloxacin] | 98.9% and 111% | 99.2% | 108% | 111% | 103% | 111% | 109% | 109% |
| Cn1c(=O)cc(N2CCC[C@@H](N)C2)n(Cc2ccccc2C#N)c1=O | 96.9% and 97.8% | 88.7% | 94% | 97.1% | 91.3% | 98.3% | 98% | 101% |
| S=c1[nH]cnc2nc[nH]c12 [Mercaptopurine (6-MP)] | 58.5% and 51.3% | 34.1% | 82.1% | 85.9% | 74.4% | 63.6% | 83.2% | 90% |
| CC(C)(c1ccc(OCC(O)CO)cc1)c1ccc(OCC(O)CCl)cc1 (stereo unspecified) | 82.3% and 81.7% | 85.8% | 83.5% | 104% | 86% | 90.9% | 84.8% | 86.5% |
| Cc1cc(F)c(Nc2ncnc3cc(OCc4ccccc4)ccc23)cc1O | 82.7% and 95.5% | 94.6% | 73.6% | 97.9% | 93.3% | 102% | 71.2% | 81% |
| COCCc1ccc(OCC(O)CNC(C)C)cc1 (stereo unspecified) [Metroprolol succinate] | 103% and 108% | 105% | 100% | 110% | 99.5% | 107% | 113% | 108% |
| O=C(O)c1ccc(-c2ccc(C=C3SC(=S)N(Cc4ccccc4)C3=O)o2)cc1 [Leukadherin-1] | 89.1% and 83.5% | 82.9% | 85.4% | 96.4% | 82.3% | 91.9% | 89% | 112% |
| O=C1C(=O)N(Cc2ccc(Cl)c(Cl)c2)c2ccccc21 [Apoptosis Activator 2] | 62.4% and 47.9% | 37.7% | 25.5% | 33.1% | 3.92% | 1.81% | 32% | 13.7% |
| Fc1ccc(CNc2ncnc3ccc(F)cc23)cc1 [Spautin-1] | 66.5% and 63.9% | 66.7% | 54.7% | 41.1% | 51.3% | 59.4% | 35.6% | 31.5% |
| COc1ccc(-c2cc(=O)c3c(O)cc(O)cc3o2)cc1O [Diosmetin (Luteolin 4-methyl ether)] | 86.7% and 96.9% | 83.9% | 105% | 121% | 50.9% | 53.6% | 81% | 74.6% |
| CC(=O)OCC(CCn1cnc2cnc(N)nc21)COC(C)=O [Famciclovir (Famvir)] | 103% and 95.1% | 90.8% | 99.7% | 104% | 99.3% | 97.5% | 94.7% | 98% |
| C[S+](CC[C@H](N)C(=O)[O-])C[C@H]1O[C@@H](n2cnc3c(N)ncnc32)[C@H](O)[C@@H]1O (stereo partly specified) [Ademetionine] | 108% and 105% | 119% | 104% | 108% | 109% | 111% | 129% | 133% |
| Nc1ncnc2c1ncn2[C@@H]1O[C@H](CO)[C@@H](O)[C@@H]1O [Vidarabine (Vira-A)] | 94.6% and 101% | 97% | 89.9% | 93.4% | 92.5% | 96.1% | 101% | 102% |
| C=CC(=O)N1CCN(CCCn2c(=O)c(-c3c(Cl)c(OC)cc(OC)c3Cl)cc3cnc(NC)nc32)CC1 | 85.1% and 88.1% | 86.8% | 63.3% | 72.7% | 85.3% | 88.1% | 65.2% | 69.4% |
| O=C1C[C@@H](c2ccc(O[C@@H]3O[C@H](CO)[C@@H](O)[C@H](O)[C@H]3O)cc2)Oc2cc(O)ccc21 [Liquiritin] | 92.3% and 81.1% | 83.8% | 83.3% | 90.1% | 86.4% | 89% | 96.5% | 91.4% |
| COc1cc2nccc(Oc3ccc(NC(=O)NC4CC4)c(Cl)c3)c2cc1C(N)=O [E7080 (Lenvatinib)] | 63.7% and 82.7% | 67.5% | 83.9% | 89.3% | 34.6% | 28.1% | 50.9% | 56.1% |

| Structure (SMILES) | cell viability (K562; SRSF2 genotype: SRSF2 P95H/wt) | cell viability (K562; SRSF2 genotype: SRSF2 wt/wt) | cell viability (MARIMO; SRSF2 genotype: SRSF2 P95H/wt) | cell viability (MARIMO; SRSF2 genotype: SRSF2 wt/wt) | cell viability (MOLM14; SRSF2 genotype: SRSF2 P95H/wt) | cell viability (MOLM14; SRSF2 genotype: SRSF2 wt/wt) | cell viability (OCI-AML2; SRSF2 genotype: P95H/wt) | cell viability (OCI-AML2; SRSF2 genotype: wt/wt) |
| --- | --- | --- | --- | --- | --- | --- | --- | --- |
| O=C(N/N=C/c1ccc(O)c(O)c1)c1cc2ccccc2cc1O [Dynasore] | 88.5% and 89.6% | 96% | 72.8% | 78.7% | 94.2% | 94.4% | 80% | 73% |
| CC[C@@]1(O)C(=O)OCc2c1cc1n(c2=O)Cc2cc3c(CN(C)C)c(O)ccc3nc2-1 [Topotecan] | 20.3% and 28% | 17.5% | 4.92% | 3.84% | 1.67% | 0.8% | 3.47% | 7.65% |
| COc1cc2c(cc1O)C[C@H]1c3cc(O)c(OC)cc3CC[N+]1(C)C2 (stereo partly specified) [Phellodendrine chloride] | 92.6% and 101% | 98.5% | 100% | 95.6% | 103% | 95.9% | 96.7% | 102% |
| COc1cc(C=O)ccc1O [Vanillin] | 94.2% and 102% | 99.7% | 102% | 105% | 103% | 102% | 105% | 97.5% |
| CN(C)CCOc1ccc(/C(=C(/CCCl)c2ccccc2)c2ccccc2)cc1 [Toremifene Citrate (Fareston, Acapodene)] | 64.7% and 56.1% | 71.9% | 53.7% | 65.5% | 56% | 55.7% | 60% | 51.7% |
| CC(C)(C)c1cc(NC(=O)Nc2ccc(-c3cn4c(n3)sc3cc(OCCN5CCOCC5)ccc34)cc2)no1 [Quizartinib (AC220)] | 105% and 110% | 103% | 80.1% | 82.9% | 14.9% | 9.61% | 36.9% | 45.7% |
| Cn1nnc(-c2ccc3c(c2)[nH]c2nc(Cc4ccccc4)nc(NC4CCC(N)CC4)c23)n1 (stereo unspecified) | 0.17% | 0.16% | 0.14% | 0.19% | 0.11% | 0.13% | 0.18% | 0.13% |
| C[C@]12C=CC(=O)C=C1CC[C@H]1[C@@H]3C[C@@H](O)[C@](O)(C(=O)CO)[C@@]3(C)C[C@H](O)[C@@]12F [Triamcinolone (Aristocort)] | 107% | 106% | 100% | 108% | 107% | 98.3% | 110% | 122% |
| Cn1nnnc1SCC1=C(C(=O)O)N2C(=O)[C@@H](NC(=O)[C@H](OC=O)c3ccccc3)[C@H]2SC1 [S3638 Cefamandole (nafate).cdx] | 103% and 97.5% | 102% | 97.5% | 103% | 99.4% | 104% | 97.7% | 97.6% |
| OCCOc1ccc(/C(=C(/CCCl)c2ccccc2)c2ccccc2)cc1 [Ospemifene] | 101% and 99.5% | 96.5% | 105% | 109% | 79.3% | 99.9% | 88.2% | 96.3% |
| Cc1c[nH]c2nc(Nc3ccc(N4CCN(C)CC4)c(F)c3)nc(-c3cccc(CC#N)c3)c12 | 11.7% and 1.85% | 4.64% | 4.43% | 2.84% | 0.86% | 0.46% | 0.41% | 4.1% |
| Cc1cccc(Nc2nc(-c3ccncc3)cs2)c1 | 78.1% and 89.2% | 70.8% | 49.3% | 64.4% | 74.2% | 84.9% | 64.3% | 66.9% |
| CC1CCC2(C(=O)O)CCC3(C)C(=CCC4C5(C)CCC(OC6OCC(O)C(O)C6O)C(C)(C)C5CCC43C)C2C1(C)O (stereo unspecified) [Ziyuglycoside II] | 100% and 99.1% | 101% | 97.4% | 99% | 103% | 99% | 99.6% | 95.6% |
| CC(=O)O[C@@]12CO[C@@H]1C[C@H](O)[C@@]1(C)C(=O)[C@H](O)C3=C(C)[C@@H](OC(=O)[C@H](O)[C@@H](NC(=O)OC(C)(C)C)c4ccccc4)C[C@@](O)([C@@H](OC(=O)c4ccccc4)[C@H]21)C3(C)C [Docetaxel (Taxotere)] | 25.3% and 36.8% | 34.7% | 6.89% | 5.5% | 7.8% | 4.57% | 7.58% | 13.3% |
| CC1=C[C@]2(O)O[C@@]3(CC2=C(C)C)[C@@H](C)CC[C@@H]13 [Curcumenol] | 106% and 103% | 99.5% | 96.5% | 109% | 102% | 99% | 88.6% | 99% |
| CC(C)c1cnn2c(NCc3ccccc3)cc(NCCCCCCN)nc12 | 86.8% and 99.7% | 101% | 89.9% | 87.8% | 95.9% | 98.5% | 89.4% | 87.5% |
| CC(C)(C(=O)O)c1ccc(C(O)CCCN2CCC(C(O)(c3ccccc3)c3ccccc3)CC2)cc1 (stereo unspecified) [Fexofenadine HCl] | 99.1% and 98.7% | 101% | 95.9% | 103% | 100% | 101% | 94.1% | 110% |
| COc1cc2nc(N3CCN(C(=O)C4CCCO4)CC3)nc(N)c2cc1OC (stereo unspecified) [Terazosin HCl] | 97.7% and 96.9% | 96.6% | 99.5% | 102% | 101% | 99.2% | 103% | 104% |
| N=C(N)Nc1ccc(C(=O)Oc2ccc3cc(C(=N)N)ccc3c2)cc1 [Nafamostat mesylate] | 90.4% and 98.9% | 89.4% | 77.2% | 76% | 94.2% | 89.4% | 83.2% | 85.1% |
| CCOC(=O)C1=C(C)NC(C)=C(C(=O)OCC)C1 [Diludine] | 99.6% and 92.2% | 104% | 94.3% | 99.7% | 104% | 99.3% | 99.3% | 93.9% |
| Cc1cc(=O)c2c(O)c3c(cc2o1)OC(C)(C)[C@@H](O[C@@H]1O[C@H](CO)[C@@H](O)[C@H](O)[C@H]1O)C3 [Sec-O-Glucosylhamaudol] | 105% and 101% | 114% | 106% | 98.7% | 109% | 101% | 94% | 91.3% |
